KB-3-1 tox – kills parental KB-3-1 adenocarcinoma cells | KB-3-1 viability, CellTiter-Glo ATP luminescence, 72 h | Potency, µM (highest dose often 46.1 µM), usual class: cytotoxic | AID 1347075 | actives 1.4% (n = 400,000); note: nearly all actives have a fitted effect of over 60% in size
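Parental KB-3-1 viability, qHTS format: 72 h compound exposure, 37 °C; CellTiter-Glo; media-only wells and DMSO plates as controls; concentration-effect fits on corrected data.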
MCF10A rereplic – DNA re-replication induction in MCF 10a cells | MCF 10A DNA re-replication, Hoechst nuclear intensity, 48 h | Potency, µM (highest dose often 46.1 µM), most hits filed as activators | actives 2.9% (n = 350,000) | AID 624296; note: nearly all actives have a fitted effect of over 50% in size
HT1080-NT tox – kills 2HG-producing HT-1080-NT fibrosarcoma cells; HT-1080-NT fibrosarcoma viability, CellTiter-Glo ATP luminescence, 48 h; Potency, µM (highest dose often 46.1 µM), hits mostly cytotoxic; actives 1.6% (n = 360,000);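 note: NT is the 2HG producing partner of a matched IDH1 knockdown line; nearly all actives have a fitted effect of over 55% in size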
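Read-out is CellTiter-Glo luminescence after 10 minutes at room temperature, following 48 hours' compound treatment of HT-1080-NT cells (750 cells/well, RPMI, 5% FBS, 37 degrees C).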
SW480 rerep – induces DNA re-replication in SW480 colon adenocarcinoma cells | SW480 DNA re-replication, Hoechst DNA content imaging, 48 h | Potency, µM (top dose mostly 46.1 µM), hits mostly activators | actives 1.8% (n = 340,000) | AID 624297; note: nearly all actives have a fitted effect of over 55% in size
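Treated cells incubate 48 hr (37 C, 5% CO2), are stained 40 min with Hoechst, and nuclear fluorescence is enumerated; a rise in nuclei with high DNA signal marks re-replication.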
KB-V1 cytotox – KB-V1 MDR subline cytotoxicity; KB-V1 MDR cells viability, CellTiter-Glo, 72 h; actives 3.4% (n = 400,000); Potency, µM (doses to about 46.1 µM), hits mostly cytotoxic; note: nearly all actives have a fitted effect of over 60% in size
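KB-V1, DMEM (no phenol red) + 10% FBS; cpd pin-transferred, titration series; 72 h, 37 degrees C; CellTiter-Glo, luminescence. Data normalized, curve-fit.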
HT1080 IDH1KD tx – HT-1080 IDH1 knockdown cell toxicity (counter line). HT-1080 IDH1 knockdown viability, ATP luminescence, 48 h. Potency, µM (top dose mostly 46.1 µM), actives largely listed as cytotoxic. actives 2% (n = 360,000). AID 686971
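Knockdown cells (IDH1KD HT-1080) received compounds 2 h after plating at 750 cells/well and were kept 48 h at 37 °C in 5% FBS RPMI. A CellTiter-Glo luminescence read gave % activity for curve fitting.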
Hits are given with their value; . = inactive; ? = inconclusive; / = not tested or not shown; ! = not active in a repeat; [ ] = remark or other dose. Only some compounds are listed: those with a hit (about 8% of all), similar ones and a draw of the others. Calls come from the whole dose curve; as a rule, active = well fitted curve in the direction sought with a large enough effect; inconclusive = small, poorly fitted or top-dose-only effect, or another doubt; inactive = no such curve, though single readings can be large; an effect the other way counts as inactive or inconclusive.

SMILES	KB-3-1 tox	MCF10A rereplic	HT1080-NT tox	SW480 rerep	KB-V1 cytotox	HT1080 IDH1KD tx
Cn1c(O)c(C(=Nc2ccccc2)SCc2ccccc2Cl)c(=O)n(C)c1=O	18µM	.	?	.	?	13µM
CC(=O)OC1C[C@H](O[C@@H]2C(O)C[C@H](O[C@@H]3C(O)C[C@@H](OC4CC[C@]5(C)C(CCC6C5CC(O)[C@@]5(C)C(C7=CC(=O)OC7)CC[C@@]65O)C4)OC3C)OC2C)O[C@H](C)[C@H]1O[C@H]1OC(CO)C(O)C(O)C1O (stereo partly specified)	/	0.119µM	/	?	/	/
COc1ccc(OC)c(NC(=O)C2C(C(=O)O)C3(Cl)C(Cl)=C(Cl)C2(Cl)C3(Cl)Cl)c1 (stereo unspecified)	.	?	.	.	.	.
COC(=O)c1nc(-c2ccc3c(n2)C(=O)C(N)=C(OC)C3=O)c(N)c(-c2ccc(OC)c(OC)c2O)c1C	?	?	?	?	10µM	?
O=C(Nc1cccc(Br)c1)Oc1cccc2cccnc12	?	/	16µM	/	?	?
CC(=O)Nc1cc(-c2ccc(C(=O)NC3CC3)cc2)cn2c(-c3ccc(F)c(Cl)c3)cnc12	.	/	?	/	?	18µM
Cc1c(C(=O)NCCC2=CCCCC2)oc2ccc(S(=O)(=O)N3CCC4(CC3)OCCO4)cc12	?	?	.	.	16µM	.
CC(C)CC[C@@H](O)[C@](C)(O)C1CC[C@@]2(O)C3=CC(=O)[C@@H]4C[C@@H](O)[C@@H](O)C[C@]4(C)C3CC[C@]12C (stereo partly specified)	.	.	?	.	.	.
CC(=O)Nc1ccc(S(=O)(=O)N2CCSC2c2ccc(C)cc2)cc1 (stereo unspecified)	.	?	.	.	?	.
C/C(N)=C(/C#N)C(=O)CSc1nc2cc(Cl)ccc2c(=O)n1-c1ccc(C)cc1	.	?	.	.	.	.
Cc1ccnc2c1NC(=O)c1cccnc1N2C1CC1	.	?	.	?	.	?
CCOC(=O)N(CC)c1ccc(C(O)(C(=O)OCC)C(F)(F)F)cc1 (stereo unspecified)	.	.	.	.	.	.
C[C@@]12CC[C@H]3[C@@H](CCC4=CC(=O)CC[C@]43C)[C@H]1CC[C@H]2C(=O)CO	/	.	/	.	/	/
COc1ccc(CCN(C)Cc2c(F)cccc2F)cc1OC	.	?	.	.	12µM	.
Brc1ccc(-c2nnc3sc(CN4CCN(c5ccccc5)CC4)cn23)cc1	.	.	.	.	?	.
CC(=O)OC1C(=O)OCC23CCC4(C)OC4C2OC2CC(OC(=O)C=CC=CC(=O)OCCC1C)C3(C)C21CO1 (stereo unspecified)	0.18µM	.	1.5µM	?	0.37µM	/
CCC(=NCCOc1ccc(Cl)cc1)c1c(O)n(C)c(=O)n(C)c1=O	?	.	?	.	18µM	.
Cc1cc(NC(=O)CCl)nn1C	13µM	?	?	?	21µM	?
CC(=NCCN1CCOCC1)c1c(O)n(Cc2ccccc2)c(=O)[nH]c1=O	.	.	.	.	.	.
COc1ccc(-[n+]2c(-c3ccccc3)cc(-c3ccccc3)cc2-c2ccccc2)cc1	7.3µM	?	8.2µM	?	.	7.3µM
NC(CCc1ccccc1)c1csc(NC(=O)Nc2ccccc2Oc2ccccc2)n1 (stereo unspecified)	?	/	23µM	/	23µM	?
CCN[C@]1(c2cccs2)CCCCC1=O	/	.	/	.	/	/
COC(=O)C1=C(c2ccc(F)cc2OCc2ccccc2)C[C@@H]2CC[C@H]1N2C(=O)NCCN1CCOCC1	.	0.581µM	.	?	.	.
CCCC1(CCC)C(=O)NC(=NCc2ccccc2)NC1=O	?	?	15µM	?	.	?
CC[n+]1c(/C=C/N(C)c2ccccc2)sc2ccc(Cl)cc21	15µM	.	?	.	12µM	?
SMILES	KB-3-1 tox	MCF10A rereplic	HT1080-NT tox	SW480 rerep	KB-V1 cytotox	HT1080 IDH1KD tx
C[CH2][Hg][S]c1ccccc1C(=O)O	5.17µM	0.92µM	2.31µM	5.96µM	20.6µM	3.26µM
O=c1cccc2n1CC1CC2CN(Cc2cccc(Cl)c2Cl)C1 (stereo unspecified)	.	.	.	.	18µM	?
COc1ccc(NC(=O)C2Cc3c(-c4cccc(C(C)=O)c4)ccnc3O2)cc1OC (stereo unspecified)	5.2µM	/	?	/	9.2µM	?
Cc1ccc(N/N=C/C=C/c2ccco2)cc1	.	12µM	.	21µM	.	.
CCOc1cc2c(cc1OCC)-n1cccc1C(c1cccc(OCC)c1O)NC2 (stereo unspecified)	.	18µM	.	.	.	?
O=C(/C=C/c1ccccc1)c1c(O)n(CCc2ccccc2)c(=O)[nH]c1=O	15µM	8.2µM	.	?	6.5µM	.
COP(=O)(OC)c1nc(-c2cccc3ccccc23)oc1N1CCCCC1	.	21µM	.	?	.	.
CC[n+]1c(/C=C/C=C/c2ccc(N(C)C)cc2)sc2ccccc21	1.5µM	.	5.8µM	.	?	7.3µM
COc1cccc(C(O)c2nc(-c3ccncc3)cs2)c1 (stereo unspecified)	.	/	?	/	?	.
CC(=NCc1ccc2c(c1)OCO2)c1c(O)n(C)c(=O)n(C)c1=O	8.2µM	?	2.5µM	.	21µM	.
O=c1[nH]c(O)c(C=NCCc2ccccc2)c(=O)[nH]1	.	.	.	.	?	.
Cc1oc(-c2ccc(Cl)cc2)nc1CN1C(=O)CN=C(c2ccccc2)c2ccccc21	.	/	/	/	.	/
CC(O)(CS(=O)(=O)c1cccc(C(F)(F)F)c1)C(=O)Nc1cccc(C(F)(F)F)c1 (stereo unspecified)	.	.	.[9.24 µM]	.	.	?
Brc1ccc2c(c1)CN(CC1CCCCC1)Cc1cnnn1-2	.	/	.	/	18.4µM	.
CCOC(=O)c1c(C)n(Cc2ccccc2)c2ccc(OCC(O)Cn3nc(C)nc3C)cc12 (stereo unspecified)	.	.	.	.	.	.
C[N+]12CCC(CC1)[C@@H](OC(=O)C(O)(c1ccccc1)c1ccccc1)C2	/	.	/	.	/	/
CC[C@@]1(O)C(=O)OCc2c1cc1n(c2=O)Cc2cc3ccccc3nc2-1	?	/	/	/	.	/
c1ccc(C(c2ccccc2)c2cccnc2)cc1	.	.	.	.	.	.
CCN(CC)C(=O)c1c(C)[nH]c(=S)c(C#N)c1-c1ccco1	.	?	.	?	.	.
CN1CCN(c2csc3ccc(F)cc3c2=O)CC1	.	/	/	/	.	/
O=C(CCl)Nc1sccc1C(=O)c1ccccc1	.	?	10µM	?	?	?
c1ccc2ccccc2c1	?	.	?	.	.	.
O=c1[nH]c(O)c(/C=C2\C=Nc3ccc(OCc4ccccc4)cc32)c(=O)[nH]1	.	?	.	21µM	.	.
